Measurements from PubChem BioAssay.
Results filed as inconclusive are left out. Calls of active or inactive are those of the source.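 Rule for the calls, unless noted: active = compound that reduces growth-factor-driven endothelial tube area in a mixed cell culture, no cutoff stated; inactive = the rest.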

What was measured:
[1] = stimulators of insulin release from INS-1E, primary screen, cell-based, 5 mM glucose, NPC library (AID 1117329;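 active = compound raises insulin release from rat beta cells at 5 mM glucose, no numeric limit stated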); conditions: rat INS-1E insulin secretion, at 10 µM, stronger effect = higher value
[2] = growth inhibition of GSK3B-pretreated HCT116 cells – cell-based, CellTiter-Glo, 0.2 to 20 µM (AID 1117336;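 active = compounds lowering colon cancer cell viability after pretreatment blocking the GSK3B kinase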); conditions: HCT116 viability after GSK3B inhibitor, at 20 µM, stronger effect = higher value
[3] = inhibition of endothelial tube formation, primary screen, imaging, VEGF stimulated, CD31 staining, tube area, NPC library (AID 1117340); conditions: VEGF-stimulated ADSC/ECFC co-culture, at 10 µM, stronger effect = higher value
[4] = glucagon-like peptide 1 release enhancers, primary assay, NCI-H716 cell line, NPC library (AID 1117341;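 active = compound raises GLP1 secretion from the human gut endocrine cells, with no numeric limit stated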); conditions: NCI-H716 cells, at 10 µM, stronger effect = higher value
[5] = HCT116 colon cancer cell growth inhibition, primary screen, CellTiter-Glo luminescence, NPC library (AID 1117342;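 active = compounds that lower survival of HCT116 colon cancer cells in the luminescence readout, no numeric limit stated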); conditions: at 20 µM (top of the series)
[6] = CellTiter-Glo luminescent readout of SW480 viability loss, NPC library primary (AID 1117343;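 active = compounds that lower viability of the colon cancer cells in the luminescence readout, with no numeric limit stated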); conditions: CellTiter-Glo luminescence; at 20 µM (top of the series)
[7] = decreased DLD-1 cellular survival, CellTiter-Glo luminescent readout, NPC compound collection, primary HTS (AID 1117346;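 active = compounds that lower survival of DLD-1 colon cancer cells in the luminescence readout, no cutoff given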); conditions: DLD-1 viability, CellTiter-Glo luminescence; at 20 µM (top of the series)
[8] = target: 6-phosphogluconate dehydrogenase, decarboxylating (Homo sapiens) (UniProt P52209); test: 6PGD enzyme inhibitors, primary screen, biochemical, human, recombinant enzyme, NADPH absorbance (AID 1159550;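 active = at least 20% inhibition of 6-phosphogluconate dehydrogenase activity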); conditions: recombinant 6PGD, NADPH absorbance 341 nm; at 10 µM; stronger effect = higher value
[9] = differential killing of epithelial or mesenchymal cells, primary screen, imaging, PC-3E GFP, TEM4-18 mCherry, co-culture (AID 1345086;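 active = compounds killing one labelled cell type while sparing the other, by normalised counts and ratio limits, not self-fluorescent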;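 for all read-outs here: cells exposed to compound for 72 h before imaging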;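 for red/green cell ratio (normalised): normalised mesenchymal count divided by normalised epithelial count so high means epithelial killing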); conditions: imaging cell counts, at 1 µM; for red/green cell ratio (normalised): actives lie on both sides, counts scaled to control wells, 1 = unselective
[10] = growth inhibition of DIPG glioma cells, dose response, cell-based, SU-DIPG-XIII, MIPE4.0, CellTiter-Glo, qHTS (AID 1347061; cut-off not given, nearly all actives have AC50 up to about 37 µM;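 note: cells exposed to compound for 48 hours before readout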); conditions: SU-DIPG-XIII viability, CellTiter-Glo ATP luminescence
[11] = growth inhibition of DIPG glioma cells, dose response, cell-based, SU-DIPG-IV, MIPE4.0, CellTiter-Glo, qHTS (AID 1347063; cut-off not given, nearly all actives have AC50 up to about 30 µM;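 note: compound exposure lasted 48 hours before the viability readout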); conditions: SU-DIPG-IV viability, CellTiter-Glo ATP luminescence
[12] = growth inhibition of DIPG glioma cells, dose response, cell-based, JHH-DIPG-1, MIPE4.0, CellTiter-Glo, qHTS (AID 1347062; cut-off not given, nearly all actives have AC50 up to about 27 µM;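 for AC50: cells exposed to compound for two days before readout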); conditions: JHH-DIPG-1 viability, CellTiter-Glo ATP luminescence
[13] = growth inhibition of DIPG glioma cells, dose response, cell-based, SU-DIPG-XIII, MIPE5.0, CellTiter-Glo, qHTS (AID 1347064; cut-off not given, nearly all actives have AC50 up to about 23 µM;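 for AC50: cells exposed to compound for 48 hours before the viability read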); conditions: SU-DIPG-XIII viability, CellTiter-Glo ATP luminescence
[14] = growth inhibition of DIPG glioma cells, dose response, cell-based, SU-DIPG-XVII, MIPE5.0, CellTiter-Glo, qHTS (AID 1347060; cut-off not given, nearly all actives have AC50 up to about 26 µM;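 note: cells exposed to compound for 48 hours before viability readout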); conditions: SU-DIPG-XVII viability, CellTiter-Glo ATP luminescence
[15] = measured here: epithelial PC-3E GFP cell survival
[16] = measured here: mesenchymal TEM4-18 mCherry cell survival

Sequence of 6-phosphogluconate dehydrogenase, decarboxylating (Homo sapiens) (P52209 whole entry, looked up): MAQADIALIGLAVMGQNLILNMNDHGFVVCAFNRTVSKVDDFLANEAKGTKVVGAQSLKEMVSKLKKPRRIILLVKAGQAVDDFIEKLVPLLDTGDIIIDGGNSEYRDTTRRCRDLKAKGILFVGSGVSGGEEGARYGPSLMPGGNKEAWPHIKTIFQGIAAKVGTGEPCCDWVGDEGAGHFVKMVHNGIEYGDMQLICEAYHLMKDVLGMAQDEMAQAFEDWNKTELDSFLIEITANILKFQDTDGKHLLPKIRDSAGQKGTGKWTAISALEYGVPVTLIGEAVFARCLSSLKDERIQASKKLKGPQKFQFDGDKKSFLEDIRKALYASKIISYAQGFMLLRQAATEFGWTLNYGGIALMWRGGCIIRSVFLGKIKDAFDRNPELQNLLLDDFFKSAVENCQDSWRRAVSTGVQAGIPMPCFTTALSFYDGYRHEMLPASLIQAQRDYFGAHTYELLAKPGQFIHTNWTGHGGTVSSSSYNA

Structure (SMILES) | insulin secretion stimulation [1] | viability decrease [2] | tube area decrease [3] | GLP1 secretion stimulation [4] | inhibition of viability [5] | viability decrease (inhibition) [6] | viability decrease (inhibition) [7] | inhibition [8] | red/green cell ratio (normalised) [9] | normalised cell number [9, 15] | normalised cell number [9, 16] | outcome [10] | outcome [11] | outcome [12] | AC50 [11] | AC50 [13] | AC50 [10] | AC50 [12] | outcome [13] | AC50 [14]
CN(C)CCC=C1c2ccccc2C=Cc2ccccc21 | 15.2% (inactive) | -81.6% (inactive) | 1.5% (inactive) | 7.9% (inactive) | 27.1% (inactive) | 111% (active) | 7.5% (inactive) | -4.48% (inactive) | 1.06 (inactive) | 1.13 | 1.19 | inactive | inactive | – | – | – | – | – | – | –
CC[N+](CC)(CC)CCOc1cccc(OCC[N+](CC)(CC)CC)c1OCC[N+](CC)(CC)CC | -1.3% (inactive) | -8.1% (inactive) | -2.2% (inactive) | 1.9% (inactive) | 8.8% (inactive) | -6.2% (inactive) | -5.3% (inactive) | 7.66% (inactive) | 1.1 (inactive) | 0.87 | 0.96 | inactive | inactive | inactive | – | – | – | – | – | –
Clc1ccc(C(c2ccccc2Cl)C(Cl)Cl)cc1 (stereo not drawn) | 1.4% (inactive) | 46.6% (inactive) | 6.6% (inactive) | 15.5% (inactive) | 88.6% (active) | 84.4% (active) | 99.5% (active) | 5.07% (inactive) | 0.98 (inactive) | 1.11 | 1.08 | – | – | – | 16.6 µM (active) | 18.6 µM (active) | – | – | – | –
O=C(N[C@H](CO)[C@H](O)c1ccc([N+](=O)[O-])cc1)C(Cl)Cl | 1.8% (inactive) | -11.1% (inactive) | 12.5% (inactive) | -4.2% (inactive) | -1.7% (inactive) | -0.7% (inactive) | -7% (inactive) | 15.5% (inactive) | 0.78 (inactive) | 1.21 | 0.95 | – | inactive | inactive | – | – | – | – | – | –
Cc1nnc(NS(=O)(=O)c2ccc(N)cc2)s1 | -2.4% (inactive) | 6.15% (inactive) | 19.3% (inactive) | 2.8% (inactive) | 0.2% (inactive) | 86.3% (active) | 3.2% (inactive) | -8.84% (inactive) | 1.39 (inactive) | 0.96 | 1.33 | – | – | – | – | – | 20.9 µM (active) | 1.32 µM (active) | inactive | –
CCOC(=O)[C@H](CCc1ccccc1)N[C@@H](C)C(=O)N1CCC[C@H]1C(=O)O | 0.7% (inactive) | 1.3% (inactive) | -1.3% (inactive) | 19.8% (inactive) | -3.77% (inactive) | 12.5% (inactive) | 3.4% (inactive) | -2.48% (inactive) | 0.88 (inactive) | 1.12 | 0.99 | inactive | inactive | inactive | – | – | – | – | inactive | –
C[C@H]1c2cccc(O)c2C(O)=C2C(=O)[C@]3(O)C(O)=C(C(N)=O)C(=O)[C@@H](N(C)C)[C@@H]3[C@@H](O)[C@@H]21 | -0.5% (inactive) | 92.4% (active) | -4.2% (inactive) | 2.6% (inactive) | 68.1% (active) | 61.1% (active) | 90.9% (active) | 9.31% (inactive) | 1.48 (inactive) | 1.06 | 1.57 | inactive | – | inactive | – | – | – | – | – | –
COC(=O)Nc1nc2ccc(Sc3ccccc3)cc2[nH]1 | 1.1% (inactive) | 48% (active) | 103% (active) | 48.3% (active) | 94.4% (active) | 81.8% (active) | 45.8% (active) | 10.3% (inactive) | 1.07 (inactive) | 0.25 | 0.26 | – | – | – | 2.64 µM (active) | – | – | – | – | 0.934 µM (active)
